Screening results: PubChem, National Center for Advancing Translational Sciences (NCATS)
This is a sample that favours compounds with a hit; in the whole collection about 7.3% have one here.
HCV inh – qHTS Assay for Inhibitors of Hepatitis C Virus (HCV) | actives 3.4% (n = 340,000) | Potency, µM (titrated, usually from 41.8 µM), for inactives: top-dose activity change, negative = inhibition, most hits filed as inhibitors | Huh7.5.1 HCVcc-Cre infection, luciferase reporter, 44 h; note: potency is the fitted concentration of half-maximal effect
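Compounds are dispensed onto cells plated 4 h earlier at 1,000 per well, with HCVcc-Cre virus (about 0.5 moi) added next. Following 44 h of culture, luminescent signal is measured for 15 sec after 15 min with substrate at room temperature.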
AmpC no deterg – qHTS Inhibitors of AmpC Beta-Lactamase (assay without detergent); AmpC nitrocefin hydrolysis, absorbance 480 nm, 0.0001% Triton; P00811; Potency, µM (series often up to 57.1 µM), inactives show at the top dose activity change, negative = inhibition, most hits filed as inhibitors; AID 485341, 2010; actives 0.52% (n = 330,000);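 note: potency is the fitted concentration of half-maximal effect; plate controls were no compound for no effect and no enzyme for full effect; nearly all actives have a fitted effect of over 20% in size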
Target sequence (P00811 whole entry, looked up): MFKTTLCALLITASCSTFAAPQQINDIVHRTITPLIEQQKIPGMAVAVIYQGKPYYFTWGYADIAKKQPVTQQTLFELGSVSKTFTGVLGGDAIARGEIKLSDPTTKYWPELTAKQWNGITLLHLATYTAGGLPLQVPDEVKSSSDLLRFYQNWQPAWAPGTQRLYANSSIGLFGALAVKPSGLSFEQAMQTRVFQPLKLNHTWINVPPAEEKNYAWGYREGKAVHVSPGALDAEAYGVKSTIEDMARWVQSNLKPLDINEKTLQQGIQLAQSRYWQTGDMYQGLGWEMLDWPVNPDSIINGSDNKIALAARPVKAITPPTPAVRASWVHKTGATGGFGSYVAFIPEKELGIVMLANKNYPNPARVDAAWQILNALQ
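20 mM phosphate pH 7.0 + 0.01% (detergent screen) or 0.0001% Triton X-100; 5.3 nM AmpC reagent; cpd preinc 15 min RT; nitrocefin (800 uM stock) to start; A480 q20 s × 4 min; Activity was normalised to no-enzyme and no-compound control wells.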
FMDV antiviral – High Throughput Screening for Foot and Mouth Disease Virus Antivirals; Potency, µM (top dose mostly 57.9 µM), for the others: at the top dose activity change, negative = inhibition, hits mostly inhibitors; actives 1.2% (n = 410,000); AID 1159524, 2015; FMDV antiviral cell-based qHTS; calls by dose curve; tested in HEK293T cells; note: read-out not given here; potency is the fitted concentration of half-maximal effect; nearly all actives have a fitted effect of over 45% in size
HCMV antiviral – qHTS Assay for inhibitors of the human cytomegalovirus (HCMV). HFF cells, HCMV-luciferase reporter, 72 h; active compounds read low. AID 1259415, 2018. activity change, negative = inhibition, % at 57.5 µM. actives 4.5% (n = 410,000); in the data active = activity change below about -60%; inconclusive = no clear call, values can overlap the other calls; inactive = above about -39%
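Two-dose cell screen: HFF monolayers treated with compounds and infected with luciferase-expressing HCMV at 1 PFU/cell, 72 h at 37C, then lysed for luciferase measurement.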
AmpC inh detg – qHTS Inhibitors of AmpC Beta-Lactamase (assay with detergent); P00811; AmpC hydrolysis of nitrocefin, absorbance 480 nm, 0.01% Triton; Potency, µM (titrated, usually from 114 µM), for the others: at the top dose activity change, negative = inhibition, hits mostly inhibitors; actives 0.041% (n = 370,000); AID 485294, 2010;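 note: potency is the fitted concentration of half-maximal effect; 0% = no-compound wells and -100% = no-enzyme wells; nearly all actives have a fitted effect of over 25% in size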
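20 mM phosphate pH 7.0 + 0.01% (detergent screen) or 0.0001% Triton X-100; 5.3 nM AmpC reagent; cpd preinc 15 min RT; nitrocefin (800 uM stock) to start; A480 q20 s × 4 min; Activity was normalised to no-enzyme and no-compound control wells.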
Starred values were filed as active, the others as inactive; ? = inconclusive; . = no result shown; ! = a repeat was not active. Unless noted, calls come from the whole dose curve; as a rule, active = well fitted curve in the direction sought with a large enough effect; inconclusive = small, poorly fitted or top-dose-only effect, or another doubt; inactive = no such curve, though single readings can be large; an effect the other way counts as inactive or inconclusive. Unless noted, % is set by controls: 0 for no effect and ±100 for the full control effect.

SMILES	HCV inh	AmpC no deterg	FMDV antiviral	HCMV antiviral	AmpC inh detg
CN(C)CCNC(=O)c1cccc2[nH]c(-c3ccncc3)nc12	?	.	3%	-100*	.
Cc1c(-c2cccc(NC(=O)Cc3ccccc3)c2)nc2ncccn12	.	.	44%	-19	-1%
Cc1cc2nc(Sc3c([N+](=O)[O-])nc(C)n3Cc3ccccc3)[nH]c2cc1C	-12%	-22%	32µM*	12	-3%
O=C(CSc1nc2ccc(Cl)cc2[nH]1)N1CCN(C(=O)c2ccco2)CC1	-15%	-6%	-13%	-65*	-3%
CCCCC(=O)c1c(O)c2ccccc2oc1=O	-4%	-18%	11%	0	-8%
Cc1nc(NC(=O)c2ccccc2)sc1-c1csc(Nc2ccc(Cl)cc2Cl)n1	.	?	.	.	-11%
Cc1cc(C(=O)C(C)Sc2cccc[n+]2[O-])c(C)n1-c1ccc(Cl)cc1 (centres undefined)	4.5µM*	1%	-7%	-26	-1%
Cc1cc(C(=O)NCC2CCC3(CCN(Cc4cccc(F)c4F)CC3)O2)n(C)n1 (centres undefined)	.	.	-29%	.	.
COc1ccc(CCNC(=O)c2cc(S(=O)(=O)N3CCCCC3)ccc2Cl)cc1	?	-5%	-15%	-19	?
C/C=C/c1ccc(OCCCNC2CCCC2)c(OC)c1	0.89µM*	-4%	0%	1	2%
COc1cc(OC)cc(C(=O)NC(C(=O)NCCN(C)C)C23CC4CC(CC(C4)C2)C3)c1 (centres undefined)	10µM*	155%	0%	18	-7%
C/C=C/c1ccc(OCC(O)CN2CCCCC2CC)c(OC)c1 (centres undefined)	2.5µM*	-6%	-9%	-38	-7%
Cc1ccc(/C=C2\C(=O)NC(=S)N(c3ccccc3F)C2=O)s1	?	-31%	?	-101*	1%
COC(=O)c1cccc(Nc2nc(-c3cccnc3)nc3ccccc23)c1	7.1µM*	?	?	-9	-5%
O=C(c1ccc(S(=O)(=O)c2cccc(Cl)c2)c([N+](=O)[O-])c1)N1CCN(c2ccccn2)CC1	?	32%	16µM*	-78*	7%
COCCOC(=O)c1[nH]c2c(c1C)C(=O)CC(c1ccco1)C2 (centres undefined)	?	-12%	?	-67*	?
COc1ccc(NC(=O)c2ccc(CN3CCc4ccccc4C3)cc2)cc1OC	13µM*	5%	-29%	-64*	-4%
Cc1ccc(OCC(=O)N2CCN(c3nnc(-c4ccc(C)cc4)c4ccccc34)CC2)cc1	8.9µM*	-6%	?	-99*	?
CCc1ccc(S(=O)(=O)c2nnn3c2nc(NCc2cccc(OC)c2)c2cc(Cl)ccc23)cc1	.	.	17%	-1	20%
O=C(Nc1cccc(C(F)(F)F)c1)Nc1ccc2snnc2c1	.	.	-27%	-105*	2%
Cc1cccc(C2N3CC4(C(C)C)CN2CC(C(C)C)(C3)C4=O)c1 (centres undefined)	.	.	0%	0	5%
Cc1ccc(NC(=O)C2CCN(S(=O)(=O)c3ccc4c(c3)NC(=O)C(C)S4)CC2)c(C)c1 (centres undefined)	?	-21%	-19%	0	1%
CCc1nc2ccc(C(=O)Nc3ccc(OC)c(OC)c3)cn2c1N(C)Cc1cccs1	.	.	-6%	-79*	.
Cc1cccc(NC(=O)CSc2nc3ccccc3nc2N2CC(C)OC(C)C2)c1 (centres undefined)	11µM*	88%	0%	-11	-2%
Cc1cc(Br)cn2c(Cc3cccc(Cl)c3)c(-c3ccco3)nc12	.	.	-18%	4	.
COc1ccc(N(C(=O)c2cccc(C)c2)S(=O)(=O)c2ccc3c(c2)n(C)c(=O)n3C)cc1	.	.	0.028µM*	14	19%
Cc1ccc(NC(=O)CCN2C(=O)c3ccccc3C2=O)cc1	20%	-18%	3%	1	-4%
CC(=O)NS(=O)(=O)c1ccc(NC(=O)c2cccc(S(=O)(=O)N3CCc4ccccc43)c2)cc1	-7%	-38%	-3%	-23	6%
